# According to PubChem BioAssay (NCATS):
# Inconclusive results are not listed. The source made the active and inactive calls. Calls follow the shape of the dose curve; as a rule, active = well fitted inhibition curve with a large enough effect; inconclusive = small, poorly fitted or top-dose-only effect; inactive = flat fitted curve, though single readings scatter.
# Assay: Cytometry Cell-Based qHTS for Inhibitors of the mTORC1 Signaling Pathway in MEF cells (AID 2668);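 as to activity change, negative = inhibition: Tsc2-/- p53-/- mouse embryonic fibroblasts stably re-expressing wild-type Tsc2; percent cells positive for phospho-rpS6 Ser235/236 relative to propidium iodide stain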
# Settings: mTORC1 pathway readout; series mostly up to 38.3 µM; activity change, negative = inhibition: at the top concentration
# From the text: NIH Molecular Libraries Probe Production Centers Network [MLPCN]
# NIH Chemical Genomics Center [NCGC]
# Assay Submitter (PI): Blenis, John; Hoffman, Greg; Harvard University
# NCGC Assay Overview: The mammalian target of rapamycin (mTOR) is an intracellular serine/threonine kinase Aberrant regulation of mTOR signaling plays a causative role in a number of human diseases, including cancer, benign tumors such as lymphangioleiomyomatosis (LAM) and Tuberous Sclerosis Complex (TSC), and metabolic diseases such as diabetes and obesity. This project aims to identify inhibitors of ribosomal protein S6 (rpS6) phosphorylation. The phosphorylation of rpS6 is a key event downstream of mTOR activation. The assay uses a phospho-specific antibody of phospho-rpS6 to detect inhibitors of mTOR activation. Mutations in the Tsc1 and Tsc2 genes are the underlying genetic lesions responsible for TSC, causing constitutive activation of the mTORC1 pathway and leading to profound effects on cell metabolism. Aberrant metabolism in cancer has recently received significant attention as a target to develop therapeutic agents in the treatment of cancer.1 As Tsc2-/- cells have lost the ability to respond to energy and growth factor deprivation, these cells are unable to properly down regulate cellular biosynthetic processes in response to metabolic stress, and are thus extremely sensitive to glucose deprivation-induced death.2 A central goal of this project is to explore the unique cell survival and metabolic properties of cells with Tsc1 or Tsc2 by screening for compounds that selectively target the Tsc2-/- MEFs by screening both Tsc2-/- and WT MEF cell lines. We hope to better understand these aspects of TSC physiology in order to exploit them for therapeutic benefit.
# NCGC Acumen Assay Protocol:
# For quantitative high throughput analysis of mTORC1 signaling, we developed a cell-based assay for immuno-fluorescence based detection of rpS6 phosphorylation on the Acumen Explorer that will be used a platform for the primary small molecule screen. Mouse embryonic fibroblasts (MEFs) are cultured in 1536-well plates using DMEM + 10% FBS. Twenty-four hrs after plating, test compounds (solubilized in DMSO) are delivered and incubated with the cells for 24 hrs at 37 degree Celsius. Following the incubation, media with compound is aspirated and the cells are fixed in 4% paraformaldehyde (PFA) containing PBS + 0.2% TX-100. Next, PFA is aspirated, cells are washed two times with PBS plus 0.2% TX-100 and the cells are blocked for 1 hr at room temperature (blocking buffer: LiCOR Blocking Buffer plus 0.2% TX-100). This is followed by aspiration and staining with Alexa-488 conjugated-phospho-rpS6 Ser235/236 antibody for 2 hours at room temperature (Cell Signaling Technology # 4803, 1:50 dilution in blocking buffer). Cells are washed two times with PBS plus 0.2% TX-100, and stained with 10 uM propidium iodide (PI) for 20-25 minutes for cell number measurement (1:500 dilution of Hoescht staining is also added for IN Cell imaging). The plates are scanned on the Acumen Explorer laser scanning instrument (TTP Labtech) using the 488nm laser for simultaneous excitation of the Alexa-488 and PI. The fluorescence emission from the Alexa-488 conjugated rpS6 phospho-235/236 antibody staining is selected using a […] band pass filter. Fluorescence emission from the PI stain is selected using a 575-640 nm band pass filter. The normalized phospho-S6 staining is calculated as the ratio of the integrated Alexa 488 intensity divided by the integrated PI intensity for the single concentration rapamycin control (7.5 nM) and DMSO columns. […] Inhibition of the pathway is defined based on the normalized phospho-S6 intensity in rapamycin treated cells. […]
# Potency is read from the fitted curve at half-maximal effect.
Structure (SMILES),"activity change, negative = inhibition",Potency
C[C@@H](NC(=O)/C(C#N)=C/c1ccc(O)c(O)c1)c1ccccc1,2.41% (inactive),
CN1CCC[C@H]1c1cccnc1,1.69% (inactive),
OCC1O[C@H](O)C(Cl)C(O)C1O (stereo not given in full),5.51% (inactive),
CSc1ccccc1N1CCN(CCCCCC(=O)NC2CCCc3ccccc32)CC1 (stereo not given),,11.7 µM (active)
O=C(O)CC1CC(c2ccccc2)=NO1 (stereo not given),3.98% (inactive),
CN1[C@@H](CC(=O)c2ccccc2)CCC[C@H]1C[C@H](O)c1ccccc1,0.126% (inactive),
O=C1NC(=O)/C(=C/c2ccc(-c3ccc(F)cc3O)o2)S1,6.55% (inactive),
CC(C)(C=O)Cc1cc(C(C)(C)C)c(O)c(C(C)(C)C)c1,13.7% (inactive),
CN1CCc2cc(NC(=O)Nc3cccnc3)ccc21,4.57% (inactive),
CNC(=O)[C@H]1O[C@@H](n2cnc3c(NCc4cccc(I)c4)ncnc32)[C@H](O)[C@@H]1O,2.88% (inactive),
N#C/C(=C\c1ccc(-c2cc(Cl)ccc2Cl)o1)C(=O)Nc1cccc2ncccc12,-0.651% (inactive),
CCc1c(C(=O)NCCc2ccc(N3CCCCC3)cc2)[nH]c2ccc(Cl)cc12,-6.37% (inactive),
O=C(c1ccc(OCCCc2cnc[nH]2)cc1)C1CC1,4.23% (inactive),
Cc1nc2sccn2c(=O)c1CCN1CCC(=C(c2ccccc2)c2ccc(F)cc2)CC1,-22% (inactive),
CC(=O)SCC[N+](C)(C)C,1.74% (inactive),
Clc1ccc(N2CCN(Cc3cc4ccccn4n3)CC2)cc1,18.2% (inactive),
N.N.N.N.N.N.N.N.N.N.N.N.N.N.O.O.[Ru+4].[Ru+5].[Ru+5],-4.38% (inactive),
CN=c1nc(-c2ccccc2)n(-c2ccccc2)s1,-14.3% (inactive),
Nc1nc(Cl)nc2c1ncn2[C@@H]1O[C@H](COP(=O)(O)OP(=O)(O)OP(=O)(O)O)[C@@H](O)[C@H]1O,-23.9% (inactive),
CC(=O)N[C@H](C(=O)O)C(C)(C)SN=O,0.25% (inactive),

Structure (SMILES),"activity change, negative = inhibition",Potency
COc1cccc(OC)c1OCCNCC1COc2ccccc2O1 (stereo not given),2.04% (inactive),
Nc1nc(Nc2ccccc2)nc2c1ncn2[C@@H]1O[C@H](CO)[C@@H](O)[C@H]1O,-0.36% (inactive),
O=C(O)c1cc([N+](=O)[O-])ccc1NCCCc1ccccc1,1.02% (inactive),
C=CC(=O)c1ccc(CCCCCC)cc1,1.82% (inactive),
NC[C@H]1O[C@@H](n2cnc3c(N)ncnc32)[C@H](O)[C@@H]1O,-1.08% (inactive),
O=C(O)CNC(=O)C(CS)Cc1ccccc1 (stereo not given),6.59% (inactive),
NC(=S)NCCC[C@H](N)C(=O)O,-0.894% (inactive),
CCN1/C(=C/C(C)=O)Sc2ccc(OC)cc21,-4.21% (inactive),
Nc1ncnc2c1ncn2[C@@H]1O[C@H](COP(=O)(O)OP(=O)(O)OP(=O)(O)OP(=O)(O)OC[C@@H]2O[C@H](n3cnc4c(N)ncnc43)[C@@H](O)[C@H]2O)[C@@H](O)[C@H]1O,-13% (inactive),
CC(C)(C)c1ccc(S(=O)(=O)/C=C/C#N)cc1,-2.31% (inactive),
COc1ccccc1N1CCN(CCCCNS(=O)(=O)c2cccc3c(N(C)C)cccc23)CC1,,16.5 µM (active)
Fc1ccc(C(OCCCc2cnc[nH]2)c2ccc(F)cc2)cc1,-12.9% (inactive),
c1ccc(-c2ccccn2)nc1,-5.83% (inactive),
O=C(O)[C@@H]1C[C@H](C(=O)O)N1,2.94% (inactive),
COc1cccc(C(=O)NCCN2CCN(c3ccc(Cl)cc3)CC2)c1,13.2% (inactive),
NCCCCCCCCCCN,-2.98% (inactive),
CN(C)C(N)=NCCC[C@H](N)C(=O)O,-4.59% (inactive),
CNC(=O)[C@H]1O[C@@H](n2cnc3c(NCc4ccc(N)cc4)ncnc32)[C@H](O)[C@@H]1O,-2.89% (inactive),
C=CC(C)=C[C@@]1(C)SC(=O)C(C)=C1O,6.82% (inactive),
O=c1[nH]c2cc(Cl)c(Cl)cc2[nH]c1=O,8.94% (inactive),
